Screening data deposited in PubChem by National Center for Advancing Translational Sciences (NCATS).
SW480 rerep: DNA re-replication induction in SW480 cells. Potency, µM (series often up to 46.1 µM), without a hit: top-dose re-replication activation, actives largely listed as activators. 340,000 compounds, 1.8% hits. SW480 DNA re-replication, Hoechst DNA content imaging, 48 h; further: % of control where 0% means no effect; nearly all actives have a fitted effect of over 55% in size
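Image-based DNA-content assay: after two days of treatment, nuclei were labelled with the DNA dye Hoechst and imaged, and hits were compounds raising the count of nuclei showing high fluorescence intensity.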
MCF10A rereplic: inducers of DNA re-replication in MCF 10A breast cells; Potency, µM (titrated, usually from 46.1 µM), for the others: at the highest dose activity, positive = re-replication, actives largely listed as activators; MCF 10A DNA re-replication, Hoechst nuclear intensity, 48 h; 350,000 compounds, 2.9% hits; further: % of control where 0% means no effect; nearly all actives have a fitted effect of over 50% in size
KB-3-1 cytotox: KB-3-1 parental cell cytotoxicity. KB-3-1 viability, CellTiter-Glo ATP luminescence, 72 h. Potency, µM (highest dose often 46.1 µM), most hits filed as cytotoxic. 400,000 compounds, 1.4% hits. AID 1347075; further: on the % scale 0 is the no-effect control and ±100 the full control effect; nearly all actives have a fitted effect of over 60% in size
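Using CellTiter-Glo luminescence, growth of non-resistant KB-3-1 adenocarcinoma cells is assessed 72 h after pin-tool compound addition at 37 °C. Normalized responses across the concentration series yield fitted curves.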
KB-V1 cytotox: kills drug-selected multidrug resistant KB-V1 cells | KB-V1 MDR cells viability, CellTiter-Glo, 72 h | Potency, µM (doses to about 46.1 µM), hits mostly cytotoxic | 400,000 compounds, 3.4% hits; further: on the % scale 0 is the no-effect control and ±100 the full control effect; nearly all actives have a fitted effect of over 60% in size
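Potencies derive from concentration-effect curves fitted to normalized luminescence (CellTiter-Glo) of KB-V1 cells treated for 72 h at 37 degrees C in phenol-red-free DMEM containing 10% FBS.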
ELG1 DNA repair: ELG1-dependent DNA repair inhibition | HEK293T ELG1-luciferase reporter, luminescence, 16 h; DNA damage induced by 5-fluorouridine | Potency, µM (highest dose often 46.1 µM), for the others: at the top dose activity change, negative = inhibition, actives largely listed as inhibitors | 330,000 compounds, 2.3% hits | AID 504467; further: on the % scale 0 is the no-effect control and ±100 the full control effect; nearly all actives have a fitted effect of over 55% in size
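Quantitative HTS, concentration-response format. 2,000 cells/well co-treated with 5-fluorouridine and compound, 16 hr in 5% CO2 at 37 °C; ONE-Glo luminescence read after 30 min.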
* hit, by the source's call; i = inactive; ? = inconclusive; . = no result given; [ ] = dose if it differs, or a comment. The list is not random: actives were taken first. Their share in the collection is about 8.1%. The call rests on the fitted dose curve; in most records, active means well fitted curve in the direction sought with a large enough effect; inconclusive means small, poorly fitted or top-dose-only effect, or another doubt; inactive means no such curve, though single readings can be large; an effect the other way counts as inactive or inconclusive. Potency means the concentration at half of the fitted maximal effect.

SMILES	SW480 rerep	MCF10A rereplic	KB-3-1 cytotox	KB-V1 cytotox	ELG1 DNA repair
CCS(=O)(=O)c1ncc(Cl)c(C(=O)Nc2ccc(S(=O)(=O)N3CCCC(C)C3)cc2)n1 (stereo not given)	7.3µM*	2.6µM*	3.7µM*	5.8µM*	?
CCc1ccc2oc(-c3ccc(NC(C)=O)cc3)nc2c1	1%	9%	i	i	?
CC1CCN(c2ccc(S(=O)(=O)NC3=NCCCCC3)cc2[N+](=O)[O-])CC1	-11%	17%	?	21µM*	?
Cc1ccc(S(=O)(=O)/N=C(\N)Nc2nc(C)c3cc(C)ccc3n2)cc1	12%	19%	i	15µM*	-1%
COCCNc1ccc(-c2nc(-c3ccccn3)no2)cc1[N+](=O)[O-]	.	.	i	i	.
Cc1ccc(C)n1-c1c(C(=O)NCC(C)c2ccccc2)sc2ncccc12 (stereo not given)	.	.	?	i	.
COc1cccc(Cn2c(=O)sc3ccccc3c2=O)c1	?	6%	i	i	?
Oc1ccccc1-c1cc(-c2ccccc2Cl)[nH]n1	-2%	?	i	21µM*	.
CCCC(=O)N1CCC1(C)C(=O)Nc1ccc2c(c1)OCCO2 (stereo not given)	.	.	i	i	.
COC(=O)c1c(NC(=O)CN2CCN(C(=O)c3ccco3)CC2)c2c(C)cccc2n1C	-5%	1%	i	i	?
O=C(Nc1ccc(N2CCN(C(=O)c3ccccc3)CC2)cc1)c1cc2ccccc2o1	-5%	10%	?	?	9.2µM*
COc1cc(N2C(=O)C=CC2=O)c(OC)cc1Cl	?	5.8µM*	?	?	-13%
Cc1cc(C)cc(N(CCC#N)C(=O)COC(=O)c2ccc(OCc3c(C)noc3C)cc2)c1	-2%	17%	i	?	6%
COc1nnnc2c1sc1nc(N3CCOCC3)c3c(c12)CC(C)(C)OC3	.	.	.	.	2%
CC(C)(C)C(=O)N1CCN(c2ccc(NC(=O)c3ccc4c(c3)OCCO4)cc2)CC1	-19%	?	?	?	16µM*
O=C1OCCC1=CN1CCCCC1	.	.	i	i	.
CCC(=O)c1c(O)cc(O)cc1O	2%	-4%	.	.	.
Cc1ccc(-n2c(C)cc(/C=C3/SC(=O)N(CC(=O)N4CCOCC4)C3=O)c2C)nc1	18µM*	2%	i	i	?
CCN(CC)S(=O)(=O)c1ccc2c(c1)nc(SCC(=O)NC1CC1)n2-c1ccccc1OC	0%	3%	i	i	?
COCCn1c(SCc2ccc(F)cc2)nc2c1c(=O)[nH]c(=O)n2C	8%	0.46µM*	i	i	-2%
CN(CC#CC1(O)c2ccccc2-c2ccccc21)Cc1ccccc1	-6%	-3%	i	8.2µM*	0%
Brc1ccc2nc(-c3cccs3)c(NCC3CCCO3)n2c1 (stereo not given)	46%	21µM*	i	i	?
COc1ccc(/C=N/NC(=O)c2cccc(Br)c2)cc1CSc1ccccn1	?	15µM*	?	12µM*	-17%
Cc1nc2c(OCc3ccc(C#N)cc3)cccn2c1N(C)Cc1cccs1	.	.	?	15µM*	.
C(=C\c1ccccc1)/CN1CCN(C(CCc2ccccc2)c2nnnn2C2CCCCC2)CC1 (stereo not given)	.	.	i	?	.
O=C(CSc1nnc(NC2CC2)s1)NN1C(=O)NC2(CCCCC2)C1=O	-7%	-5%	i	?	20%
O=C(Nc1ccc(Cc2nc3ccccc3s2)cc1)c1ccncc1	0%	?	16µM*	7.3µM*	?
Cn1c(=O)c2c(nc(SCCCC#N)n2Cc2c(F)cccc2Cl)n(C)c1=O	-11%	-6%	i	i	16µM*
Cc1cc(OC2CCCCC2)nc(-c2ccccc2O)n1	10%	21µM*	i	i	27%
CC(Oc1cccc(Cl)c1)C(=O)Nc1ccc(S(=O)(=O)N(C)C2CCN(C)CC2)cc1 (stereo not given)	13%	?	i	23µM*	5%
